SMILES strings stand for the structures. Values joined by “and” are separate entries in the source; they are usually repeats but may differ in a detail not shown here. Equal entries are not always repeated. The whole screen tested about 320,000 compounds, of which about 2,200 (0.69%) were called active.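 The calls were made as follows: active = inhibition above the mean of all tested compounds plus 3 SD, cutoff set per campaign (cut at about 30% in these data); inactive = the rest.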 The list comes from a sample in which actives are over-represented; it also holds similar structures and randomly drawn compounds. The source holds several records for some structures; these can differ, active in one and inactive in another.

We go through 94 compounds from PubChem BioAssay AID2129 (The Scripps Research Institute Molecular Screening Center, 2009).

The target of the test is Bcl-2-like protein 1 (Homo sapiens) (UniProt Q07817). Briefly: inhibitors of human Bcl-xL, primary screen, biochemical, fluorescence polarization, HTS (AID 2129).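 Also: 0% = DMSO wells and 100% = unlabeled Bim-BH3 peptide competitor; inhibitors lower millipolarization by displacing the labeled peptide.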 The following applies: GST-Bcl-xL / FITC-Bim BH3 peptide fluorescence polarization; at 10.9 µM; stronger effect = higher value.
Sequence of Bcl-2-like protein 1 (Homo sapiens) (Q07817 whole entry, looked up): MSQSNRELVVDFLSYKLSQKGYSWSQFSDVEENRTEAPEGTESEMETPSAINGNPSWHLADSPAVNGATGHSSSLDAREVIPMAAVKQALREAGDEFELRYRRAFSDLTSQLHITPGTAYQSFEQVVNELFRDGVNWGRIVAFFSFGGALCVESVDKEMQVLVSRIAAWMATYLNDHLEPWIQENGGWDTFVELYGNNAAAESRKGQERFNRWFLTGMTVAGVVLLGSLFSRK
Regarding `CCSc1nc2sc3c(c2c(=O)[nH]1)CC(C)(C)OC3`, the inhibition (usually the drop in the measured response relative to a control, in per cent) is 4.34% (inactive).

Take `[O-][n+]1c2c(nn1-c1ccc(Cl)c(Cl)c1)-c1nonc1CC2`: the inhibition is -0.16% (inactive). Next, `COc1ccc(Nc2nc(-c3cccnc3)nc3ccccc23)cn1`: 118% (active); `CSc1nc2ccccc2cc1/C=C(\C#N)c1ccc(Cl)cc1Cl`: 1.93% (inactive). Next, `CCCOc1ccc(C2c3c(oc4cc(C)c(C)cc4c3=O)C(=O)N2CCCN2CCOCC2)cc1` (centres undefined): 11.6% (inactive); `COC(=O)c1sc(NC(=S)NC(=O)c2ccc(C)cc2)nc1C`: 90.6% (active). Regarding `Cc1nc2cc(NC(=O)NCc3ccccc3)ccc2o1`, the inhibition was -3.22% (inactive). As for `Cc1nn(C(=O)c2ccoc2C)c(N)c1-c1ccccc1`, the figure is 173% (active); as for `CCOc1cc(/C=C/C(=O)OCC(=O)NCCN2C(=O)CSC2=O)ccc1OCC(C)C`, -5% (inactive); as for `Cc1cccc(NC(=O)c2cc(S(=O)(=O)N3CCC4(CC3)OCCO4)ccc2F)c1`, 0.06% (inactive).

As for `CC1CCN(Cc2nc3c(c(=O)n(C)c(=O)n3C)n2CCc2ccccc2)CC1`, the inhibition is -4.09% (inactive). Next, `O=C(NCC1(N2CCCCC2)CCCCC1)c1ccc(NS(=O)(=O)c2ccc(F)cc2)cc1`: 5.4% (inactive). As for `Cc1ccc(C(=O)N/N=C\c2cc(Br)c(Br)o2)cn1`, the figure is 39.1% (active); as for `Cc1sc(NC(=O)c2ccc3ncsc3c2)c(C(N)=O)c1C`, 4.75% (inactive). Next, `COc1ccc(C(=O)NCCNc2ccc([N+](=O)[O-])cn2)cc1`: -0.8% (inactive); `CN(C(=O)CSc1nnc(-c2ccc3c(c2)OCO3)o1)C1CCS(=O)(=O)C1` (centres undefined): 3.5% (inactive); `O=[N+]([O-])c1ccc(F)cc1Oc1nc(-c2cccnc2)nc2ccccc12`: 3.63% (inactive). With `CCCCC1=CC2=CC(=O)C(C)(OC(=O)CC)C(=O)C2=CN1CCCOC(C)C` (centres undefined), the inhibition is 25.5% (inactive).

Turning to `CS(=O)(=O)N(CC(=O)NCc1ccco1)c1ccc2c(c1)OCO2`, the inhibition is 5.67% (inactive).

Regarding `CC(C)(CSc1nncn1/N=C/c1ccco1)NS(=O)(=O)c1ccc(Cl)cc1`, the inhibition was 4.42% (inactive). On to `Oc1[nH]c2ccc(Br)cc2c1N=Nc1nn[nH]n1`, for which the inhibition was 1.22% (inactive). On to `COC(=O)CCCC1=CC2=CC(=O)C(C)(OC(=O)c3cccs3)C(=O)C2=CN1CC1CC1` (centres undefined), for which the inhibition is 13.4% (inactive). Next, `CC(C)N(C(=O)COC(=O)c1ccccc1C(=O)N1CCN(c2ccc(F)cc2)CC1)C(C)C`: 10.7% (inactive); `CC(C)[C@@H](NC(=O)OC(C)(C)C)C(=O)NCC1CCC(C(=O)N[C@@H](Cc2ccccc2)C(=O)O)CC1` (some centres undefined): 7.31% (inactive); `Cc1cccc[n+]1CC(=O)c1ccccc1`: 2.8% (inactive). Next, `COCCNC(=O)Nc1ccc2nc(-c3ccco3)c(-c3ccco3)nc2c1`: 120% (active); `COc1ccc2c(c1)CCc1cn3ncc(C#N)c3nc1-2`: 5.65% (inactive). Next, `COC(=O)C1=C(O)/C(=C/c2ccc(OCC(=O)Nc3ccccc3)cc2)N=C1C`: 0.76% (inactive).

Take `O=C(O)c1ccc2c3c(cccc13)C(=O)N(OS(=O)(=O)c1ccccc1)C2=O`: the inhibition was -6.08% (inactive).

As for `CC(C)(C)C1CCc2c(sc3nc(SCC(N)=O)nc(N)c23)C1` (centres undefined), the inhibition is 0.88% (inactive). In the case of `Cc1c(NC(=S)NC(=O)CCc2ccccc2)c(=O)n(-c2ccccc2)n1C`, the inhibition was 1.79% (inactive). As for `COc1ccccc1-n1cnc2cc(NS(=O)(=O)c3ccccc3)ccc21`, the figure is 2.73% (inactive); as for `Cc1cccc(OCC(=O)NCC(=O)N/N=C/c2ccc(N(C)C)cc2)c1`, 2.63% (inactive).

With `Cc1ccc(/C=C(\C#N)C(=O)Nc2cccc3ncccc23)o1`, the inhibition is 102% (active). Next, `O=C(COC(=O)/C=C/c1nc2ccccc2s1)Nc1ccccc1Oc1ccccc1`: -1.24% (inactive). As to `Cc1cccn2c(=O)c3cc(C#N)c(=O)n(CCCN4CCOCC4)c3nc12`, the inhibition was 28.5% (inactive). Turning to `CC(C)(C)CC(C)(C)NCC(O)COCCOc1ccc(Br)cc1` (centres undefined), the inhibition was -1.57% (inactive). Next, `CCOc1ccc2nc(N3CCCN(C(=O)Nc4ccccc4C)CC3)c(C#N)cc2c1`: 46.6% (active). Next, `O=C(COc1ccc(/C=N/NS(=O)(=O)c2ccccc2)cc1)NCCc1ccccc1`: 5.85% (inactive). As for `COC(=O)[C@H]1[C@H]2C[C@H]3c4[nH]c5ccccc5c4CCN3C[C@@H]2CC[C@@H]1O`, the figure is 6.53% (inactive) and 60% (active); as for `Cc1cc(S(=O)(=O)NCc2ccccn2)c(Cl)cc1Cl`, 4.73% (inactive); as for `C=CCOc1cccc(C2C(C(=O)c3ccc(C)o3)=C(O)C(=O)N2CCCn2ccnc2)c1` (centres undefined), 0.01% (inactive). For `Nc1cc(N2CCCCCC2)c2nonc2c1[N+](=O)[O-]`, the inhibition is 53.6% (active). Next, `COc1ccc(NS(=O)(=O)c2ccc(F)cc2F)cn1`: 3.96% (inactive); `CCN1CC=C2C(C#N)=C(N)C(C#N)(C#N)[C@H](c3ccoc3)[C@H]2C1`: 148% (active); `O=C(CCCn1c(SCC(=O)c2ccccc2)nc2ccccc2c1=O)NCC1CCCO1` (centres undefined): -3.16% (inactive).

In the case of `CC(=O)Nc1ccc(NC(=O)CSC2=NS(=O)(=O)c3ccccc3N2)cc1`, the inhibition is 1.27% (inactive). As for `CCc1cccc(C)c1N(C(=O)Cn1c(CO)nc2ccccc21)C(C)COC` (centres undefined), the figure is 58.5% (active); as for `Cn1cccc1C(=O)NNC(=O)COc1ccc(Br)cc1`, 1.85% (inactive).

With `O=C(CNC(=O)c1ccccc1F)c1ccc(Br)cc1`, the inhibition was -3.61% (inactive). As for `COc1ccc(N2CC(C(=O)NCCN3C(=O)S/C(=C\c4cccnc4)C3=O)CC2=O)c(OC)c1` (centres undefined), the inhibition was 149% (active).

On to `Cc1ccc(SCC(=O)c2cc(C)c(OC(=S)N(C)C)c(C)c2)cc1`, for which the inhibition is -0.01% (inactive). As for `COc1ccc(S(=O)(=O)N(C)CC(=O)NCCCN2CCOCC2)cc1Cl`, the figure is -0.96% (inactive). For `COc1ccc2cc(C(=O)C3CCCN(C(=O)c4sc(C)nc4C)C3)ccc2c1` (centres undefined), the inhibition is 3% (inactive). Regarding `O=C1c2ccccc2C(=O)c2c1cccc2N1CCN(Cc2ccccc2)CC1`, the inhibition was 7.24% (inactive). For the compound `CCOC(=O)c1c(-c2ccccc2)oc2cc(Br)c(O)c(C=O)c12`, the inhibition is 11.5% (inactive).

Regarding `CCN(CC(=O)Nc1cccc(S(=O)(=O)N2CCCCC2)c1)Cc1ccccc1`, the inhibition is 1.24% (inactive).

In the case of `COC(=O)c1cccc(N2C(=O)C3C4C=CC(CC4)C3C2=O)c1` (centres undefined), the inhibition is 2.84% (inactive).

Turning to `O=c1c2ccccc2nnn1CSc1nc2sc3c(c2c(=O)n1CC1CCCO1)CCC3` (centres undefined), the inhibition is -0.57% (inactive). As for `COC(=O)Cc1cc(=O)oc2c(C)c(O)ccc12`, the figure is 4.68% (inactive); as for `O=C(C1CCC1)N1CCc2cc(S(=O)(=O)NCc3cccnc3)ccc21`, 1.18% (inactive). Next, `O=c1cc(CO)oc(C(Nc2cccc([N+](=O)[O-])c2)c2ccccn2)c1O` (centres undefined): 13.9% (inactive). Next, `Cc1ccc(/C=N/NC(=O)COc2ccccc2-c2ccccc2)cc1`: 68.1% (active); `C=C(C)C(=O)O[C@H]1C/C(C)=C\C(=O)/C=C(\C)[C@H](O)[C@@H]2OC(=O)C(=C)[C@@H]21`: 3.95% (inactive). Consider `CCCc1cc(=O)[nH]c(SCC(=O)c2c(N)n(CC(C)C)c(=O)n(C)c2=O)n1`, for which the inhibition was -0.53% (inactive). With `O=C1CCC(=O)N(O)CCCCCNC(=O)CCC(=O)N(O)CCCCCNC(=O)CCC(=O)N(O)CCCCCN1`, the inhibition was 6.42% (inactive). Next, `O=C1c2ccccc2C(=O)N1c1cccc2ccccc12`: 4.16% (inactive); `CC1CCCN(C(=O)c2cc(-c3ccco3)nc3ccccc23)C1` (centres undefined): 2.8% (inactive); `COCCn1c(N)c(NCc2ccccc2)c(=O)[nH]c1=O`: 64.6% (active). `CCCCCCn1c(CN2CCCC(C)C2)nc2c1c(=O)n(C)c(=O)n2C` (centres undefined): the inhibition is -0.05% (inactive).

As for `CC(=O)c1ccc(-c2ccc(Cn3c(C)nc4cc(N)c(C)nc43)cc2)cc1`, the inhibition was -0.35% (inactive).

`O=C(Cn1cnc2ccccc21)Nc1ccccc1-c1ccccc1`: the inhibition was 7.35% (inactive). Next, `C=CCn1c(SCCOc2ccc(OC)cc2)nnc1C(NC(=O)c1ccc(OC)cc1)C(C)C` (centres undefined): 4.55% (inactive). Regarding `Cn1sc(=O)c2cc(S(=O)(=O)NC3CC3)ccc21`, the inhibition is 2.2% (inactive).

Take `O=C1CCC(=O)N1CCOP1(=O)COc2ccccc2OC1`: the inhibition was 4.75% (inactive). On to `Cc1c(-c2ccccc2)cn2c1-c1ccc(C)n1CC2`, for which the inhibition was 31.6% (active). `COc1ccccc1C1CCN(c2ccc([N+](=O)[O-])cn2)CC1`: the inhibition was 6.64% (inactive).

For `O=C1CCCN1CCCNC(=S)Nc1ccc(F)c(Cl)c1`, the inhibition is 5.5% (inactive). As for `COc1cc([C@H](Cc2ccccc2)NC(C)=O)oc(=O)c1`, the figure is 48.2% (active); as for `O=c1[nH]n2c(-c3ccccc3)nc(O)c2c2ccccc12`, -0.91% (inactive). Next, `CC[C@]1(O)CC2CN(CCc3c([nH]c4ccccc34)[C@@](C(=O)OC)(c3cc4c(cc3OC)N(C=O)[C@H]3[C@@](O)(C(=O)OC)[C@H](OC(C)=O)[C@]5(CC)C=CCN6CC[C@]43[C@@H]65)C2)C1` (some centres undefined): 15% (inactive); `O=C(N/N=C\c1cc(Br)c(Br)o1)C1COc2ccccc2O1` (centres undefined): 8.03% (inactive); `Oc1ccc(-c2onc3ccc(Cl)cc23)cc1`: 3.11% (inactive).

Turning to `CC(C)(C)n1ncc2c(=O)n(Cc3ccc(Cl)cc3)cnc21`, the inhibition is 4.43% (inactive). Next, `Cc1cc([N+](=O)[O-])ccc1NCc1cccc([N+](=O)[O-])c1`: 3.28% (inactive). With `CCOc1cc(CNCCN(C)C)c(Cl)cc1OCC(=O)NCCc1ccccc1`, the inhibition is -0.08% (inactive). In the case of `COC1=C(N2CCOCC2)C(=O)c2ccccc2C1=O`, the inhibition was 1.64% (inactive). Regarding `COc1cc(C(=O)NCc2ccc3c(c2)cc(C)n3C)cc(OC)c1OC`, the inhibition was 33.2% (active). Next, `Cc1cccc(C(=O)OCC(=O)NCC(C)C)c1O`: 2.99% (inactive). Take `COc1cccc2c1OCC(CN1CCN(C3CCCCC3)C(CCO)C1)=C2` (centres undefined): the inhibition was 2.11% (inactive).

For the compound `Cc1ccc(-c2noc(C3CCCN(C(=O)c4cccc(Cl)c4)C3)n2)o1` (centres undefined), the inhibition is -3.97% (inactive).

For `COc1ccc(CN2CCn3ncc(C(=O)Nc4ccc(Cl)cc4Cl)c3C2=O)cc1`, the inhibition is 2.02% (inactive). With `O=S(=O)([N-]c1nc2ccccc2nc1-[n+]1ccc(Cc2ccccc2)cc1)c1ccc(Br)s1`, the inhibition was 82.6% (active). Next, `O=C(Nc1cc(S(=O)(=O)N2CCOCC2)ccc1OCC(F)(F)F)c1ccc(N2CCCC2=O)cc1`: -2.38% (inactive).
